# Screening results from PubChem.
# Only some compounds are listed: those with a hit (about 4.3% of all), similar ones and a draw of the others.
# Peg3 prom inh-1: inhibitors of Peg3 promoter | 1.7% of 360,000 active | inhibition, % at 20 µM | HeLa PEG-Prom luciferase reporter, luminescence, overnight;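 active means inhibition of at least 50% at 20 µM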
# CHOP inhibitor: blocks CHOP induction under ER stress; CHO-K1 CHOP-promoter luciferase, tunicamycin-induced, 15-18 h; inhibition, % at 10 µM; 3.8% of 220,000 active; AID 2732;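 active means compounds that reduced the stress-induced luciferase reporter signal by more than about 70% of percent inhibition, limit read from the data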;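 further: 0% = tunicamycin plus vehicle and 100% = wells without tunicamycin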
# HIF-2a inh: inhibitors of HIF-2a | inhibition, % at 18.8 µM | 0.72% of 360,000 active | 786-0 RCC cells HIF-2a reporter, luciferase luminescence, overnight;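 active means inhibition of the luminescence signal of 40% or more relative to plate controls, in a single-dose primary screen at 18.75 µM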
# KKLEB cytotox: reduces viability of KKLEB cystic fibrosis airway cells; KKLEB CF airway cells viability, ATPlite luminescence, overnight; hits give low values; cells stimulated with P. aeruginosa culture filtrate; activity change (cytotoxicity), % at 5 µM; 0.36% of 360,000 active; AID 602141;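 active means corrected activity change at or below -50% at 5 µM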
# CF NFkB block: cystic fibrosis NF-kB activation inhibition; KKLEB NF-kB-GFP reporter, PAF-induced, GFP fluorescence overnight; inhibition, % at 5 µM; 0.86% of 360,000 active;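 active means at least 50% inhibition at 5 µM, scaled per plate between neutral and stimulator controls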;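 further: PAF is a Pseudomonas aeruginosa culture filtrate used as stimulus; plate controls were PAF-stimulated DMSO wells for no effect and unstimulated DMSO wells for full effect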
# TRPM1 prom inh: MITF TRPM1 promoter inhibition in SK-MEL-5 cells. SK-MEL-5 TRPM1 promoter luciferase, 24 h. inhibition, % at 12.5 µM. 0.83% of 330,000 active. AID 488899;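 active means mean inhibition across replicates of 60% or more, whatever share of single replicates reaches that level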
# Peg3 prom inh-2: Peg3 promoter inhibition confirmation | shares compounds with Peg3 prom inh-1 | HeLa PEG-Prom luciferase reporter, luminescence, overnight | inhibition, % at 20 µM | 84% of 1,300 active | AID 602417;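 active means at 20 µM dose, 40% or more inhibition averaged across four replicates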
# Active calls of the source: *; ? = inconclusive; . = not tested or not shown.
SMILES,Peg3 prom inh-1,CHOP inhibitor,HIF-2a inh,KKLEB cytotox,CF NFkB block,TRPM1 prom inh,Peg3 prom inh-2
COc1ccc(N2CCN(C(=O)CSc3nc4nc(C)cc(C)n4n3)CC2)cc1,13,.,17,-15,-14,-4,.
COc1ccc(C(O)(C(=O)NNc2ccc(C)cc2)c2cccs2)cc1 (stereo not given),8,-36,19,-4,-4,1,.
CCCC(=O)N(c1ccc(OCC)cc1)S(=O)(=O)c1ccc2c3c(cccc13)C(=O)N2C,15,.,14,-10,10,8,.
O=C(O)c1ccc(CN2C(=O)c3cccc4c([N+](=O)[O-])ccc(c34)C2=O)cc1,103*,.,-9,13,15,12,90*
COc1ccc(-c2cc(C(F)F)n3ncc(C(=O)n4ccnc4C)c3n2)cc1,55*,-324,31,-32,74*,26,95*
CCCCC1C(=O)N(c2ccccc2)N(c2ccc(O)cc2)C1=O (stereo not given),101*,.,95*,29,82*,96*,74*
CCC(=O)N1CCC(C)(C(=O)Nc2ccc(OC)c(OC)c2)C1 (stereo not given),1,.,9,-3,-16,.,.
CN1CCN(C(c2ccc(F)cc2)c2ccc3cccnc3c2O)CC1 (stereo not given),-15,.,1,-5,1,-11,.
Cc1cc(/C=N/n2cnnc2)c(C)n1-c1ccc(Cl)cc1,6,12,4,-8,21,9,.
O=c1c2ccccc2sc2nc(CCl)nn12,104*,.,31,-11,7,-7,93*
CN1CCC2(CC1)N=C(c1ccc(F)cc1)C(=S)N2C(=O)c1ccc(C(C)(C)C)cc1,70*,81*,-12,0,1,14,84*
Cc1ccc(-c2nnc(N3CCN(c4ccccn4)CC3)c3ccccc23)cc1,77*,70,22,-9,33,15,84*
Cc1ccc(/C=C2\SC(=S)N(CCCC(=O)NC3CCCC3)C2=O)cc1,54*,.,74*,8,14,76*,49*
COc1ccc(N=CC2=C(O)c3ccccc3C2=O)cc1,75*,47,7,-51*,-10,30,-3
C[C@@H]1CN([C@@H](C)CO)C(=O)CCCn2nncc2CO[C@H]1CN(C)S(=O)(=O)c1ccc2ccccc2c1,11,.,-11,-1,5,.,.
C=CCn1c(COc2ccc(Cl)cc2)nnc1SCC(=O)N/N=C/c1cccc(O)c1,2,21,5,5,-5,-3,.
CCC(=O)NC(c1ccc(OC)c(OC)c1)c1cc(Cl)c2cccnc2c1O (stereo not given),55*,32,16,-29,36,40,63*
O=S(=O)(c1c(Cl)cc(Br)cc1Cl)N1CCN(C(=S)NC2CC2)CC1,30,.,-10,-4,17,-6,.
Cc1cc(C)c2c(N)c3cccc(C)c3nc2n1,107*,-8,-58,-4,-198,66*,99*
Cc1cccn2c(=O)c(/C=C(\C#N)S(=O)(=O)c3ccccc3)c(Oc3ccc(Cl)cc3)nc12,29,43,11,-10,8,36,.
CC1CCc2c(sc(NC(=O)c3ccc(N4C(=O)CCC4=O)cc3)c2C(N)=O)C1 (stereo not given),-24,.,-45,32,-11,-12,.
Cc1ccc2nc(CN(C)C(=O)[C@H]3O[C@@H](n4ccc(N)nc4=O)[C@H](O)[C@@H]3O)[nH]c2c1,13,.,14,-26,-2,.,.
CN1CCN(c2ccc(-c3cccc(NC(=O)COc4ccc(Cl)cc4Cl)c3)nn2)CC1,54*,.,-67,-58*,10,-21,16
COc1ccc(/C=N/Nc2nncc3ccccc23)cc1,56*,64,25,-40,-44,5,46*
COC(=O)c1ccc(OCC2c3cc(OC)c(OC)cc3CCN2C(=O)c2ccco2)cc1 (stereo not given),60*,20,0,-23,14,-1,45*
CC(=O)N1CCN(S(=O)(=O)c2cccc(C(=O)NCc3ccc(F)cc3)c2)CC1,9,.,7,2,17,3,.
CCN(CC)CCCN=Cc1c(-c2ccccc2)[nH]n(-c2nc3ccccc3s2)c1=O,2,-18,-21,0,-8,23,.
COc1cc(Nc2c3ccccc3nc3ccccc23)cc(OC)c1OC,107*,.,46*,5,-96,?,99*
